These entries were drawn from the full list.
hNpr1 antagonist = Natriuretic polypeptide receptor (hNpr1) antagonism - Primary qHTS; Potency, µM (top dose mostly 46.3 µM), hits mostly inhibitors; AID 1347048, 2019; 1.6% of 76,000 active; HEK293 hNpr1 GloSensor cGMP, ANP-stimulated luminescence; calls by dose curve; note: nearly all actives have a fitted effect of over 60% in size
Target sequence (P16066 whole entry, looked up): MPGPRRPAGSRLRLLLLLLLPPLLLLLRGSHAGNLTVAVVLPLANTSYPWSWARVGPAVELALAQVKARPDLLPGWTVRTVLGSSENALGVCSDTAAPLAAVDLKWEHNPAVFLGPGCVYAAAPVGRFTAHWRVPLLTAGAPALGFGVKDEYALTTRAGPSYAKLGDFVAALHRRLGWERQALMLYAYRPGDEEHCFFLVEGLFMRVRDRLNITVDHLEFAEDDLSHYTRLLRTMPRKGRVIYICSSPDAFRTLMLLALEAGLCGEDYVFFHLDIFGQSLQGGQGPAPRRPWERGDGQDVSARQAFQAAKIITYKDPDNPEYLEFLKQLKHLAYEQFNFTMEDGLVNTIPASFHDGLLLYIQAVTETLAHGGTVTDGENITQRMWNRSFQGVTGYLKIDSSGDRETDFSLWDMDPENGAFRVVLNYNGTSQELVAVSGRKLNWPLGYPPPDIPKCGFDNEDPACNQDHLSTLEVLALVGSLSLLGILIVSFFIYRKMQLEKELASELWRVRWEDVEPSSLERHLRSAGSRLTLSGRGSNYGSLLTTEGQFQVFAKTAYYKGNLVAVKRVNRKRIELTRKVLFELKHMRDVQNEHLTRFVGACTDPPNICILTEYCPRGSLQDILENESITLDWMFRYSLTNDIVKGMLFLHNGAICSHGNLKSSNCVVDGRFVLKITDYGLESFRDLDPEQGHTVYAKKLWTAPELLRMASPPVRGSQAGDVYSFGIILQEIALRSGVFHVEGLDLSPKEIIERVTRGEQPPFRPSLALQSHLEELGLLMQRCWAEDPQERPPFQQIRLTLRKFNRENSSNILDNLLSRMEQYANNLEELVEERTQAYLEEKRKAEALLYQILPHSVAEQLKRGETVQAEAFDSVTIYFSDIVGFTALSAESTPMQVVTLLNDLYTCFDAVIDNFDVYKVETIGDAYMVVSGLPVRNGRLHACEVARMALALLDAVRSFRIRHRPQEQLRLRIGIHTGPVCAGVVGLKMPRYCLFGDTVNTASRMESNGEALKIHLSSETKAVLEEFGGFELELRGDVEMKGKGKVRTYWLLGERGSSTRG
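HEK293 cells stably expressing human Npr1 and cGMP GloSensor pGS-40F, loaded 2 h with 2% GloSensor reagent, given compound 30 min at room temperature. Luminescence read before and 20 min after 0.1 nM hNppA.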
FLuc inh-1 = Firefly luciferase inhibition profiling of diverse chemical library using quantitative high-throughput screening; purified P. pyralis luciferase, luminescence, biochemical; AID 1347043, 2019; Potency, µM (top dose mostly 115 µM), actives largely listed as inhibitors; 2.5% of 76,000 active; note: nearly all actives have a fitted effect of over 65% in size
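Inhibitors were tested against purified firefly luciferase in a biochemical, low-substrate format (both substrates at 10uM) and luminescence measured with a CCD imager.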
NIH3T3 tox = Cytotoxic Profiling in NIH 3T3 Cell Line of Diverse Libraries Using Quantitative High-Throughput Screening. NIH 3T3 viability, CellTiter-Glo ATP luminescence, 48-72 h. Potency, µM (highest dose often 96.7 µM), hits mostly inhibitors. 4.3% of 94,000 active; note: nearly all actives have a fitted effect of over 55% in size
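Cells were seeded at 400 per well, treated with pin-transferred compound, and kept 48 or 72 hr at 37 °C before CellTiter-Glo addition and luminescence imaging of cellular ATP.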
SNCA expr inh = Primary qHTS assay for inhibitors of alpha-synuclein gene (SNCA) expression; HEK-293 SNCA-luciferase knock-in, luminescence, 24 h; Potency, µM (top dose mostly 57.2 µM), hits mostly inhibitors; 0.17% of 140,000 active; note: nearly all actives have a fitted effect of over 45% in size
HEK cytotox = Cytotoxic Profiling in HEK 293 Cell Line of Diverse Libraries Using Quantitative High-Throughput Screening | HEK 293 viability, ATP luminescence (CellTiter-Glo), 48-72 h | Potency, µM (series often up to 115 µM), hits mostly inhibitors | 6.6% of 94,000 active | AID 1345083, 2018; note: nearly all actives have a fitted effect of over 60% in size
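HEK 293 seeded at 250 cells/well receive compound via pintool. After 48 or 72 hr at 37 degree Celsius, 5% CO2 and 95% humidity, CellTiter-Glo is dispensed and luminescence read following 10 min at room temperature.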
SNCA viab count = GF-AFC viability counterscreen for inhibitors of alpha-synuclein gene (SNCA) expression. Potency, µM (doses to about 57.1 µM), hits mostly cytotoxic. AID 1671193, 2021. 0.12% of 150,000 active. HEK-293-SNCA-luc viability, GF-AFC fluorescence, 24 h; note: nearly all actives have a fitted effect of over 30% in size
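HEK-293-SNCA-luc cells (1500/well) plated 24 h, then exposed 24 h to a dilution series; GF-AFC added 30 min at 37C, fluorescence 405/540 nm; normalised to medium-only and DMSO wells, Hill fit.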
FLuc SDR -ATP = Firefly luciferase (FLuc-C-HiBiT) SDR gain of signal screen - without ATP; Potency, µM (series often up to 32.7 µM), most hits filed as activators; 7.8% of 1,300 active; shares compounds with FLuc inh-1; AID 1963318, 2024; Purified FLuc-C-HiBiT, Nano-Glo HiBiT luminescence, no ATP; note: nearly all actives have a fitted effect of over 55% in size
FLuc SDR ATP = Firefly luciferase (FLuc-C-HiBiT) SDR gain of signal screen - plus ATP; 8.7% of 1,300 active; purified FLuc-C-HiBiT + ATP, HiBiT complementation luminescence; shares compounds with FLuc inh-1; Potency, µM (highest dose often 32.7 µM), most hits filed as activators;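 note: signal reports ligand binding via conformational change of the enzyme rather than luciferase catalysis; nearly all actives have a fitted effect of over 55% in size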
FLuc inh-2 = Firefly luciferase (FLuc-C-HiBiT) enzymatic inhibition screen - Functional assay; shares compounds with FLuc inh-1; purified FLuc-C-HiBiT enzyme, luciferin luminescence; Potency, µM (highest dose often 32.7 µM), hits mostly inhibitors; 42% of 1,300 active; AID 1963320, 2024; note: nearly all actives have a fitted effect of over 70% in size
Calls only; n = inactive; u = inconclusive; x = not tested or not shown. Unless noted, calls come from the whole dose curve; as a rule, active = well fitted curve in the direction sought with a large enough effect; inconclusive = small, poorly fitted or top-dose-only effect, or another doubt; inactive = no such curve, though single readings can be large; an effect the other way counts as inactive or inconclusive.

SMILES	hNpr1 antagonist	FLuc inh-1	NIH3T3 tox	SNCA expr inh	HEK cytotox	SNCA viab count	FLuc SDR -ATP	FLuc SDR ATP	FLuc inh-2
O=C(Nc1cc(-c2nc3cc(Cl)ccc3o2)ccc1Cl)c1cc2ccccc2o1	x	x	x	n	x	n	x	x	x
O=C(O)C1(Cc2ccccc2F)CCCN(c2ncccn2)C1 (stereo not given)	n	n	n	n	u	n	x	x	x
O=C(Nc1cc(-c2nc3ccccc3s2)ccc1Cl)c1cc2ccccc2o1	x	x	x	n	x	n	n	n	n
COc1ccc(C(=O)N2CCC(n3cc(-c4nc(-c5ccccc5)no4)nn3)C2)cc1 (stereo not given)	u	u	u	n	u	n	x	x	x
COC(=O)N1CCC(N2C(=O)c3c(c(C)nn3-c3ccccc3)C2C(C)C)CC1 (stereo not given)	x	x	n	x	u	x	x	x	x
CC(C)(Oc1nn(Cc2cccc(Cl)c2)c2ccccc12)C(=O)N1CC(O)C1	u	n	u	n	u	n	x	x	x
O=C(C1CC1)N1CCc2nc(-c3ccccc3)nc(-c3ccc(Cl)cc3)c2C1	n	n	n	n	n	n	x	x	x
COCCN1Cc2[nH]nc(-c3cccc(NC(C)=O)c3)c2CC1=O	n	n	u	n	n	n	x	x	x
CC1Oc2ccc(NC(=O)c3ccc(Cl)c(Cl)c3)cc2CN(Cc2ccccc2F)C1=O (stereo not given)	n	n	u	n	u	n	x	x	x
CCCC(CCC)C(=O)Nc1cccc(-c2nc3cccnc3s2)c1	x	x	x	n	x	n	x	x	x
O=C(Nc1ccccc1-c1nc2ccccc2s1)c1ccccc1F	x	x	x	x	x	x	n	n	n
CCN(CC)C(=O)CCc1c(C)nn(-c2cccc(C)c2)c1Oc1ccccc1	n	n	u	n	u	n	x	x	x
Cc1cccc(OCC(=O)Nc2cccc(-c3nc4ccccc4s3)c2)c1	x	x	x	x	x	x	n	n	u
CCOc1ccc(C(=O)Nc2cc(-c3nc4cc(OC)ccc4o3)ccc2C)cc1[N+](=O)[O-]	x	x	x	n	x	n	n	n	u
O=C(c1cn(-c2ccccc2)nn1)N(Cc1cccnc1)C1CCNCC1	n	n	n	n	n	n	x	x	x
Oc1cc(-c2nc3ccccc3s2)cc2c1OCCN(Cc1cccn1-c1ccccn1)C2	x	x	x	x	x	x	n	n	n
Cc1ccc(NC(=O)N2CC[C@@H]3C(=O)NCCCCCCN(Cc4ccncc4)[C@@H]3C2)cc1C	n	n	u	n	u	n	x	x	x
COc1ccc(C(=O)Nc2ccccc2-c2nc3ccccc3s2)c(OC)c1	x	x	x	n	x	n	n	n	n
CC[C@H]1OC(=O)[C@H](C)[C@@H](O[C@H]2C[C@@](C)(OC)[C@@H](O)[C@H](C)O2)[C@H](C)[C@@H](O[C@@H]2O[C@H](C)C[C@H](N(C)C)[C@H]2O)[C@](C)(O)C[C@@H](C)C(=O)[C@H](C)[C@H]2OC(=O)O[C@@]21C	x	x	x	x	x	n	x	x	x
CN(C)C[C@@H]1CN(Cc2cccnc2)C[C@H]1NC(=O)c1ccc2c(c1)OCO2	n	n	n	n	n	n	x	x	x
C[C@@H](NC(=O)[C@@H]1C[C@@H](NS(=O)(=O)c2cccs2)CCN1C(=O)c1ccco1)C(N)=O	n	n	n	n	n	n	x	x	x
Cc1cc2nc(CO[C@H]3CN(Cc4ccc(C(F)(F)F)cc4)C[C@H]3F)[nH]c2cc1C	u	n	n	u	u	n	x	x	x
CC(C)=CC(=O)N1C[C@@H](NC(=O)NC2CCCCC2)C[C@H]1C(=O)N[C@H](Cc1c[nH]c2ccccc12)C(N)=O	n	n	n	n	n	n	x	x	x

Screening results: PubChem, National Center for Advancing Translational Sciences (NCATS)
